In PubChem BioAssay (NCI):
“And” between values parts separate entries of the source, which are not always exact repeats. Identical values can stand only once. Compounds without any hit were thinned out: in the full panel of roughly 83,000, 20% have a hit.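 Negative percent growth values reflect cell death: -40 means 40% of the cells present at the start died, and -100 means all died.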 The source made the active and inactive calls. The calls were made as follows: active = growth percent below 10; inactive = the rest.

What was measured:
Assay in all cases: NCI-60 one-dose screen, 48 h (100 = growth as untreated, 0 = no growth, -100 = all killed)
T-47D breast = conditions: 10 µM unless noted
BT-549 breast = conditions: 10 µM unless noted
MDA-MB-435 melanoma = conditions: 10 µM unless noted
SW-620 colon = conditions: 10 µM unless noted
MCF7 breast = system: MCF7 breast
HCT-116 colon = conditions: 10 µM unless noted
KM12 colon = conditions: 10 µM unless noted
HCC-2998 colon = conditions: 10 µM unless noted

Measured: growth

C=CC(C)(C)n1cc(C2=C(O)C(=O)C(c3cn(C(C)(C)C=C)c4ccccc34)=C(O)C2=O)c2ccccc21
active: MCF7 breast; 100 µM -81.2% and -91.7%
inactive: T-47D breast 85.9% | BT-549 breast 96.3% | MDA-MB-435 melanoma 103% | SW-620 colon 105% | MCF7 breast; 10 µM 96.1% | HCT-116 colon 97.4% | KM12 colon 99.9%

C=CCOc1ccc(Cl)cc1Cl
inactive: T-47D breast 103% | BT-549 breast 101% | MDA-MB-435 melanoma 102% | SW-620 colon 107% | MCF7 breast; 10 µM unless noted 105% | HCT-116 colon 104% | HCC-2998 colon 114% | KM12 colon 109%

O=S(=O)(O)c1ccc(O)c(C2CCCCC2)c1
inactive: T-47D breast 89.1% | BT-549 breast 98.2% | MDA-MB-435 melanoma 102% | SW-620 colon 108% | MCF7 breast; 10 µM unless noted 91.8% | HCT-116 colon 92.7% | HCC-2998 colon 113% | KM12 colon 105%

Nc1ncnc(Nc2ccc(C(F)(F)F)cc2)n1
inactive: T-47D breast 96.8% | BT-549 breast 98.2% | MDA-MB-435 melanoma 99.9% | SW-620 colon 109% | MCF7 breast; 10 µM unless noted 96.6% | HCT-116 colon 95.3% | HCC-2998 colon 101% | KM12 colon 105%

Oc1cc(O)c2c(c1)O[C@H](c1ccc(O)c(O)c1)[C@@H](O)C2
inactive: T-47D breast 104% | BT-549 breast 100% | MDA-MB-435 melanoma 104% | SW-620 colon 106% | MCF7 breast; 10 µM unless noted 104% | HCT-116 colon 109% | HCC-2998 colon 108%

Cc1ccc(S(N)(=O)=O)cc1Cl
inactive: T-47D breast 102% | BT-549 breast 77.9% | MDA-MB-435 melanoma 114% | SW-620 colon 114% | MCF7 breast; 10 µM unless noted 96.3% | HCT-116 colon 104% | HCC-2998 colon 116% | KM12 colon 112%

O=C1NC(=O)/C(=C\c2ccncc2)N1
inactive: T-47D breast 101% | BT-549 breast 99.5% | MDA-MB-435 melanoma 96% | SW-620 colon 99% | MCF7 breast; 10 µM unless noted 94.9% | HCT-116 colon 89.6% | HCC-2998 colon 133% | KM12 colon 86.9%

S=C(NCc1ccccc1)N1CCC(CCCC2CCN(C(=S)NCc3ccccc3)CC2)CC1
inactive: T-47D breast 71.8% | BT-549 breast 98.2% | MDA-MB-435 melanoma 101% | SW-620 colon 108% | MCF7 breast; 10 µM unless noted 82.3% | HCT-116 colon 85.5% | HCC-2998 colon 123% | KM12 colon 95.9%

Nc1nc(N)nc(N2CCCCC2)n1
inactive: T-47D breast 101% | BT-549 breast 106% | MDA-MB-435 melanoma 115% | SW-620 colon 106% | MCF7 breast; 10 µM unless noted 104% | HCT-116 colon 106% | HCC-2998 colon 106% | KM12 colon 101%

CC(=O)c1cccc(N(C)S(=O)(=O)c2ccc(C)cc2)c1
active: MDA-MB-435 melanoma 8.55%
inactive: T-47D breast 87.8% | BT-549 breast 82.8% | SW-620 colon 81.7% | MCF7 breast; 10 µM unless noted 60.5% | HCT-116 colon 94% | HCC-2998 colon 82.6% | KM12 colon 49.8%

CCNc1ccc2ccccc2c1N=Nc1ccc(N=Nc2ccccc2)cc1
inactive: T-47D breast 84.7% | BT-549 breast 120% | MDA-MB-435 melanoma 110% | SW-620 colon 99.8% | MCF7 breast; 10 µM unless noted 85.2% | HCT-116 colon 72% | HCC-2998 colon 110% | KM12 colon 105%

O=[n+]1ccn([O-])c2ccccc21
inactive: T-47D breast 92.4% | BT-549 breast 92.5% | MDA-MB-435 melanoma 101% | SW-620 colon 93.9% | MCF7 breast; 10 µM unless noted 95.8% | HCT-116 colon 95.7% | HCC-2998 colon 108% | KM12 colon 99%

Clc1ccc(-c2noc(/C=C\c3ccccc3)n2)cc1
inactive: T-47D breast 89% | BT-549 breast 102% | MDA-MB-435 melanoma 92.7% | SW-620 colon 110% | MCF7 breast; 10 µM unless noted 74.4% | HCT-116 colon 102% | HCC-2998 colon 95.2% | KM12 colon 100%

CCOC(=O)c1cc(Cl)c(O)c(Cl)c1
inactive: T-47D breast 118% | BT-549 breast 105% | MDA-MB-435 melanoma 126% | SW-620 colon 109% | MCF7 breast; 10 µM unless noted 98.1% | HCT-116 colon 102% | HCC-2998 colon 112% | KM12 colon 108%

CC1=CC(=Nc2ccc(N(C)C)cc2)C=C(C)C1=O
inactive: T-47D breast 48.5% | BT-549 breast 74.1% | MDA-MB-435 melanoma 75.7% | SW-620 colon 93.8% | MCF7 breast; 10 µM unless noted 77% | HCT-116 colon 83.5% | HCC-2998 colon 96.1% | KM12 colon 87.5%

Clc1ccc(C(SCc2ccccc2)SCc2ccccc2)cc1
inactive: T-47D breast 79% | BT-549 breast 103% | MDA-MB-435 melanoma 97.9% | SW-620 colon 89.4% | MCF7 breast; 10 µM unless noted 93.8% | HCT-116 colon 76.3% | HCC-2998 colon 120% | KM12 colon 85.1%

CCCC(OC(C)=O)c1ccc2c(c1)OCO2 (stereo not drawn)
inactive: T-47D breast 100% | BT-549 breast 110% | MDA-MB-435 melanoma 106% | SW-620 colon 109% | MCF7 breast; 10 µM unless noted 95.8% | HCT-116 colon 108% | HCC-2998 colon 98% | KM12 colon 106%

CC(=O)NNC(=S)N/C=C/c1c(C)ccc([N+](=O)[O-])c1[N+](=O)[O-]
inactive: T-47D breast 110% | BT-549 breast 99.9% | MDA-MB-435 melanoma 100% | SW-620 colon 110% | MCF7 breast; 10 µM unless noted 96.2% | HCT-116 colon 89.9% | HCC-2998 colon 107% | KM12 colon 97.2%

CC(=O)c1cccc(NS(=O)(=O)c2ccc(C)cc2)c1
active: MDA-MB-435 melanoma -21.4%
inactive: T-47D breast 67.7% | BT-549 breast 74.8% | SW-620 colon 43.3% | MCF7 breast; 10 µM unless noted 39.8% | HCT-116 colon 60.2% | HCC-2998 colon 65.4% | KM12 colon 34.2%

O=C(Nc1c(Cl)cc(Cl)cc1Cl)ON=C1CCCCC1
inactive: T-47D breast 98.6% | BT-549 breast 113% | MDA-MB-435 melanoma 107% | SW-620 colon 114% | MCF7 breast; 10 µM unless noted 102% | HCT-116 colon 107% | HCC-2998 colon 117% | KM12 colon 96.5%

CCNc1ncnc2[nH]ncc12
inactive: T-47D breast 103% | BT-549 breast 84.3% | MDA-MB-435 melanoma 102% | SW-620 colon 99.2% | MCF7 breast; 10 µM unless noted 93.3% | HCT-116 colon 105% | HCC-2998 colon 106% | KM12 colon 103%

CCc1ccccc1C(=O)N(CC)CC
inactive: T-47D breast 92.8% | BT-549 breast 102% | MDA-MB-435 melanoma 104% | SW-620 colon 105% | MCF7 breast; 10 µM unless noted 91% | HCT-116 colon 92.9% | HCC-2998 colon 104% | KM12 colon 103%

COc1cc(N)c2ncccc2c1Cl
inactive: T-47D breast 101% | BT-549 breast 87.5% | MDA-MB-435 melanoma 111% | SW-620 colon 109% | MCF7 breast; 10 µM unless noted 104% | HCT-116 colon 95.3% | HCC-2998 colon 106% | KM12 colon 117%

Cc1cc(Cc2ccccc2)c(O)c(Cc2ccccc2)c1
inactive: T-47D breast 85.3% | BT-549 breast 84.1% | MDA-MB-435 melanoma 98.1% | SW-620 colon 102% | MCF7 breast; 10 µM unless noted 105% | HCT-116 colon 73.5% | HCC-2998 colon 101% | KM12 colon 90.5%

O=S(=O)(O)c1cccc2cccnc12
inactive: T-47D breast 106% | BT-549 breast 121% | MDA-MB-435 melanoma 105% | SW-620 colon 94.6% | MCF7 breast; 10 µM unless noted 106% | HCT-116 colon 100% | HCC-2998 colon 103% | KM12 colon 105%

O=C(O)c1cc(I)ccc1O
inactive: T-47D breast 112% | BT-549 breast 85.9% | MDA-MB-435 melanoma 100% | SW-620 colon 116% | MCF7 breast; 10 µM unless noted 95.7% | HCT-116 colon 111% | HCC-2998 colon 95.1% | KM12 colon 108%

CC1(C)OC(=O)CC1=O
inactive: T-47D breast 82% | BT-549 breast 98.1% | MDA-MB-435 melanoma 104% | SW-620 colon 100% | MCF7 breast; 10 µM unless noted 99.3% | HCT-116 colon 103% | HCC-2998 colon 100% | KM12 colon 102%

CC(=O)Nc1ccc(O)c(C)c1
inactive: T-47D breast 95.9% | BT-549 breast 112% | MDA-MB-435 melanoma 108% | SW-620 colon 106% | MCF7 breast; 10 µM unless noted 99.9% | HCT-116 colon 99.1% | HCC-2998 colon 106% | KM12 colon 106%

COc1cc(C(=O)N2CCN(c3ccccc3)CC2)c2ccccc2n1
active: MDA-MB-435 melanoma -24.2% | HCT-116 colon 8.75% | HCC-2998 colon -20.3% | KM12 colon 2.35%
inactive: T-47D breast 51.1% | BT-549 breast 12.7% | SW-620 colon 25.2% | MCF7 breast; 10 µM unless noted 15.8%

C=CCc1cc(OC)c(O)c(OC)c1
inactive: T-47D breast 83.7% | BT-549 breast 106% | MDA-MB-435 melanoma 108% | SW-620 colon 114% | MCF7 breast; 10 µM unless noted 96.9% | HCT-116 colon 92.6% | HCC-2998 colon 102% | KM12 colon 104%

Cc1ccccc1NC(=O)Oc1ccc(Cl)cc1C(=O)c1ccccc1
inactive: T-47D breast 104% | BT-549 breast 92.3% | MDA-MB-435 melanoma 103% | SW-620 colon 98.5% | MCF7 breast; 10 µM unless noted 105% | HCT-116 colon 90.2% | HCC-2998 colon 107% | KM12 colon 90.4%

O=C(OCc1ccccc1)n1nnc2ccccc21
inactive: T-47D breast 106% | BT-549 breast 100% | MDA-MB-435 melanoma 101% | SW-620 colon 107% | MCF7 breast; 10 µM unless noted 97.3% | HCT-116 colon 98.1% | HCC-2998 colon 103% | KM12 colon 107%

COc1ccc2c(c1)Nc1ccccc1S2
inactive: T-47D breast 95.7% | BT-549 breast 89.1% | MDA-MB-435 melanoma 112% | SW-620 colon 106% | MCF7 breast; 10 µM unless noted 98.6% | HCT-116 colon 105% | HCC-2998 colon 108% | KM12 colon 110%
